Screen size: about 310,000 compounds; about 14,000 (4.5%) showed an effect of 50% or more. The effect is printed as a negative number. What follows is part of a selection rich in strong results, with near analogues and random picks from the rest.

From paper PMC4336329 (PLoS ONE, 2015) come the findings set out here.
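Note: peak tail current of the secondary pulse compared with the same well before compound.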

In the test the target is human ether-à-go-go-related gene (hERG) potassium channel (human, UniProt Q12809). Description: primary screen, population patch clamp on CHO cells stably expressing hERG; higher = less effect of the substance.
Chain of human ether-à-go-go-related gene (hERG) potassium channel (Q12809 whole entry, looked up): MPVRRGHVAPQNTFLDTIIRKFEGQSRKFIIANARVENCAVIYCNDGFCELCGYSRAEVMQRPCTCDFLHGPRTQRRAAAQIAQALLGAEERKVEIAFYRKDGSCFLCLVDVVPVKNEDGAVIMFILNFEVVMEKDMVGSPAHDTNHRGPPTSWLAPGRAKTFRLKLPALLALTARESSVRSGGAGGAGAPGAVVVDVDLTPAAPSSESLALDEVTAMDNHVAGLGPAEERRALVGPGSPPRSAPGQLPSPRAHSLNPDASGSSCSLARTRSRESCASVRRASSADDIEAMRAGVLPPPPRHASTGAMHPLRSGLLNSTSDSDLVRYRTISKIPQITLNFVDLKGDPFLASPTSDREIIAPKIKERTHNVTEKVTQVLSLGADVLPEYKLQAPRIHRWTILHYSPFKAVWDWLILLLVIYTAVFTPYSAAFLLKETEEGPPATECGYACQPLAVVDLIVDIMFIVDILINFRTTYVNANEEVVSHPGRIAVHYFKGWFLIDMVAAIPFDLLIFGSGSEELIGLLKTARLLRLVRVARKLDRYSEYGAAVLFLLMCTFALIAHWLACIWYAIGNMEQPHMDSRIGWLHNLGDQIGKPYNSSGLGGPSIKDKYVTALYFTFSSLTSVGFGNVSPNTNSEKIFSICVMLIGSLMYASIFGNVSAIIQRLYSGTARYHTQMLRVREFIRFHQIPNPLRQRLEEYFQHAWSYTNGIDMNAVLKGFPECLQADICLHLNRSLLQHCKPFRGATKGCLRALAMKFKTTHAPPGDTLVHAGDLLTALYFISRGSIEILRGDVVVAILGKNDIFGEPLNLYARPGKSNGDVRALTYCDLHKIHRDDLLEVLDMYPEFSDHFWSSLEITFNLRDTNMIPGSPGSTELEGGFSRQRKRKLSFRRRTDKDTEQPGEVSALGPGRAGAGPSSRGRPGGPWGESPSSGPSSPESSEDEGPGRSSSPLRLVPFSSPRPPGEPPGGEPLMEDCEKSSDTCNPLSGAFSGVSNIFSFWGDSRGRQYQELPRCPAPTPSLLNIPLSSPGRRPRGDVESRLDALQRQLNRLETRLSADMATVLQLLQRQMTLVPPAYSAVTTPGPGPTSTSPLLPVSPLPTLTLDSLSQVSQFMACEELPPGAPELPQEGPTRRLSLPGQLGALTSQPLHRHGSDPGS
As to `Cc1nn(C)c(Oc2cccc(Cl)c2)c1C(=O)Nc1ccc(F)cc1`, the “hERG current change (%, negative = inhibition) at 10uM” value is given as -15.3%.

Regarding `C/C(=N/NC(=O)c1cc(-c2ccccc2)nc2c(Cl)cccc12)c1cccnc1`, the “hERG current change (%, negative = inhibition) at 10uM” value came to 26.1%.

For `CC1CC(C)CN(C(=O)c2cc3ccccc3o2)C1` (stereo not shown), the “hERG current change (%, negative = inhibition) at 10uM” value is given as -2.2%.

As to `Cc1ccc(-c2nnc(SCC(=O)N/N=C/c3ccccc3C(=O)O)n2C2CCCCC2)cc1`, the “hERG current change (%, negative = inhibition) at 10uM” value amounted to 11.1%.

As for `Cc1cc(N2CCOCC2)nc2ccc(NC(=S)NCCN(C)C)cc12`, the “hERG current change (%, negative = inhibition) at 10uM” value is 13.7%.

Turning to `CCN(CC)S(=O)(=O)c1ccc(N2CCOCC2)c(NC(=S)NC(=O)c2ccco2)c1`, the “hERG current change (%, negative = inhibition) at 10uM” value was -66.5%.

For the compound `COc1ccc(N2CCN(C3CCCN(Cc4ccccc4OCCO)C3)CC2)cc1` (stereo not shown), the “hERG current change (%, negative = inhibition) at 10uM” value is reported as -24.1%.

For the compound `CCn1c(C(=O)NCCCN2CCc3ccccc3C2)cc2sccc21`, the “hERG current change (%, negative = inhibition) at 10uM” value was -64%.

For the compound `Cc1ccc(S(=O)(=O)N2CCN(C(=O)c3ccc([N+](=O)[O-])cc3)C2)cc1`, the “hERG current change (%, negative = inhibition) at 10uM” value was -60%.

For the compound `O=C(Nc1cc2c(oc1=O)CCCC2=O)c1cccc(Cl)c1`, the “hERG current change (%, negative = inhibition) at 10uM” value is listed as 4.61%.

Take `CNCCc1c[nH]c2ccccc12`: the “hERG current change (%, negative = inhibition) at 10uM” value is given as 6.05%.

`O=C(Nc1ccccc1F)Nc1cc(S(=O)(=O)N2CCOCC2)ccc1N1CCCC1`: the “hERG current change (%, negative = inhibition) at 10uM” value came to -19%.

In the case of `CCN(CC(=O)NC(C)(C)C)C(=O)C(c1ccccc1)c1ccccc1`, the “hERG current change (%, negative = inhibition) at 10uM” value is 23.5%.

Consider `COc1cc(NC(=O)COC(=O)c2ccccc2SCC(=O)N2CCCC2)cc(OC)c1`, for which the “hERG current change (%, negative = inhibition) at 10uM” value is recorded as -25.7%.

As for `CCc1ccc(C(=O)NC(=S)NCc2cccnc2)cc1`, the “hERG current change (%, negative = inhibition) at 10uM” value was -40.7%.

In the case of `Cc1cccc(NC(=O)Nc2cc(C)on2)c1`, the “hERG current change (%, negative = inhibition) at 10uM” value turned out to be 9.14%.

As to `C=CCn1c(N2CCN(c3ccc(OC)cc3)CC2)nc2c1c(=O)n(C)c(=O)n2C`, the “hERG current change (%, negative = inhibition) at 10uM” value is -32.1%.

For `Cc1ccc(S(=O)(=O)Nc2cccc(C(=O)NCC(c3ccco3)N3CCCC3)c2)cc1F` (stereo not shown), the “hERG current change (%, negative = inhibition) at 10uM” value stood at -38.5%.

As to `O=C(Nc1ccnn1C1CCN(CC(O)CO)CC1)C1CCCC1` (stereo not shown), the “hERG current change (%, negative = inhibition) at 10uM” value was 11.4%.

With `O=C(NCCc1nc2ccccc2[nH]1)c1cc([N+](=O)[O-])cc([N+](=O)[O-])c1`, the “hERG current change (%, negative = inhibition) at 10uM” value is reported as -8.57%.

For `COc1cnc(-c2ccccn2)nc1N(C)c1ccccc1`, the “hERG current change (%, negative = inhibition) at 10uM” value worked out at 14.2%.

Take `c1ccc2c(NCCc3c[nH]c4ccccc34)c3ccccc3nc2c1`: the “hERG current change (%, negative = inhibition) at 10uM” value is reported as -74.7%.

`COc1cccc(S(=O)(=O)NC2CCN(C#N)C2)c1` (stereo not shown): the “hERG current change (%, negative = inhibition) at 10uM” value worked out at 9.23%.

In the case of `CN(CC(=O)Nc1ccc(Cl)c(C(F)(F)F)c1)C(=O)CNC(=O)C1CCCCC1`, the “hERG current change (%, negative = inhibition) at 10uM” value is reported as -31.5%.

As to `O=C(NCCCN1CCOCC1)c1ccc2nc(Cc3cccc(Cl)c3)oc2c1`, the “hERG current change (%, negative = inhibition) at 10uM” value is on record as -7.7%.
